Test results published in PubChem BioAssay.
Unmarked numbers belong to inactive results. Activity calls are given as the source filed them. Unless noted, no stated cut-off is given here; in the data, active means inhibition above about 44%; inactive means the rest.

Columns and labels:
[1] = StAR promoter reporter inhibitors, counter-screen for LRH-1 inverse agonist project, cell-based, luminescence, high throughput (AID 651611; in the data active means inhibition above about 28%); details: StAR promoter luciferase reporter counterscreen, at 3.6 µM, active compounds read high
[2] = molecular target: Nuclear receptor subfamily 5 group A member 2 (Homo sapiens) (UniProt O00482); assay: NR5A2 activity suppression in reporter cells – cell-based, luminescence, confirmation (AID 651613; in the data active means inhibition above about 42%;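 further: HEK293T cells co-transfected with LRH-1 and StAR promoter luciferase reporter; 0% = vehicle wells and 100% = parental cells lacking receptor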); details: cell-based LRH-1 luciferase reporter, inverse agonism; at 3.6 µM; active compounds read high
Sequence of Nuclear receptor subfamily 5 group A member 2 (Homo sapiens) (O00482 whole entry, looked up): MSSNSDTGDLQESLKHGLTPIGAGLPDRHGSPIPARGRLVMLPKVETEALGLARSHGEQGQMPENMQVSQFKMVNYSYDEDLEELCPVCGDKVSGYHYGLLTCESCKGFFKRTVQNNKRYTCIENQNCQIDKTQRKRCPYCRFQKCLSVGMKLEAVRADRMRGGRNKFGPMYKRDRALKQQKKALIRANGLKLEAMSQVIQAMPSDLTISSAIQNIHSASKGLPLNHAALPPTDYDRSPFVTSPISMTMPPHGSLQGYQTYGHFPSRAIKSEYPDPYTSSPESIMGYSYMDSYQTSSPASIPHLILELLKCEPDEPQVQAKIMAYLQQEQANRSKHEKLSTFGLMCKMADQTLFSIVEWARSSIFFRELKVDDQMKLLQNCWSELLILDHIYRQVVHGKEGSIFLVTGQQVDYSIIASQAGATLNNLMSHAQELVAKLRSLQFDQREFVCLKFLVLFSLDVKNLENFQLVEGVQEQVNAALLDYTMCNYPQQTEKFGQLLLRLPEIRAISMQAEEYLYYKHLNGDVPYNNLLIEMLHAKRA

[3] = molecular target: Steroidogenic factor 1 (Homo sapiens) (UniProt Q13285); assay: inverse agonism at SF1 nuclear receptor – cell-based, luminescence, high throughput, counter-screen for LRH-1 inverse agonist project (AID 651614); details: cell-based SF1 luciferase reporter, at 3.6 µM, active compounds read high;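 further: cells cotransfected with StAR promoter reporter and SF1 expression vector; 0% = vehicle on cells with receptor and 100% = vehicle on cells lacking receptor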
Sequence of Steroidogenic factor 1 (Homo sapiens) (Q13285 whole entry, looked up, the tested form may be a part): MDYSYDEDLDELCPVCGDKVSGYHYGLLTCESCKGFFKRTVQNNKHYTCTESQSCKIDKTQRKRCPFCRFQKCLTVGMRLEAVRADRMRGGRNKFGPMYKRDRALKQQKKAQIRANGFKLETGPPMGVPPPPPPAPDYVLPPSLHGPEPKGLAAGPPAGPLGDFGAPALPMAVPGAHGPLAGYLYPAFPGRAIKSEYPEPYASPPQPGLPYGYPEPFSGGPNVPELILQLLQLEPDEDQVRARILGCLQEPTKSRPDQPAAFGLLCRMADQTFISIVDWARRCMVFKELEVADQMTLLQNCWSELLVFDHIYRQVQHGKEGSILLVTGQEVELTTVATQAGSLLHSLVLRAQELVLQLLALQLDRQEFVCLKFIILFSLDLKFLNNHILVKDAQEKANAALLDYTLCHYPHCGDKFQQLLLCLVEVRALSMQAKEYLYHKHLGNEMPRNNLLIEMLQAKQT

[4] = compounds suppressing VP16-driven luciferase signal – cell-based, luminescence, high throughput, counter-screen for LRH-1 inverse agonist project (AID 651615; in the data active means inhibition above about 33%); details: Gal4-VP16 luciferase reporter cells, at 3.6 µM, active compounds read high

Row | SMILES | inhibition [1] [%] | inhibition [2] | inhibition [3] | inhibition [4] [%]
1 | CCc1ccccc1NC(=O)CSc1nc2n[nH]c(C)c2c(=N)n1-c1cccc(OC)c1 | 16.7 | 38.2% | 19.4% | -17.4
2 | CN(Cc1cccs1)c1nc(-c2cccnc2)nc2ccccc12 | 9.82 | 54.4% (active) | 43% (active) | 5.14
3 | O=C(Nc1cccnc1)c1ccc([N+](=O)[O-])o1 | 27.2 | 61.9% (active) | 58.5% (active) | -15.2
4 | Cc1c(NC(=S)NC(=O)c2ccc(Cl)cc2)c(=O)n(-c2ccccc2)n1C | 11.3 | 51.5% (active) | 33.4% | -1.07
5 | CCC(=O)Nc1nnc(SCC(=O)NCCc2ccc(OC)c(OC)c2)s1 | 12.9 | 55.6% (active) | 57.3% (active) | -15.4
6 | Cc1cc(N2CCN(C(=O)c3ccco3)CC2)n2nc(-c3cccc(F)c3)cc2n1 | 14.2 | 54.6% (active) | 60.6% (active) | -10.7
7 | CC(=O)Nc1ccc(-c2c(C)cc3oc(=O)cc(-c4ccccc4)c3c2C)cc1 | 15.9 | 57.9% (active) | 58.9% (active) | -2.96
8 | CCOC(=O)c1c(N)n(CCOC(=O)c2cccs2)c2nc3ccccc3nc12 | 0.69 | 21.6% | 23.7% | -11.6
9 | Cc1cc(C(=O)CSc2nnnn2-c2ccccc2)c(C)n1-c1ccc2c(c1)OCO2 | 0.11 | 42.3% (active) | 28.5% | 27.6
